21 molecules from PubChem BioAssay (EPA / NIEHS) can be followed below.

SMILES strings stand for the structures. Results filed as inconclusive are left out. Active and inactive are the calls of the source. The calls were made as follows: active = hit-call score of the fitted dose curve at least 0.9, where 1 is the maximum; inconclusive = response in the unintended direction; inactive = score below 0.9.

A word on the AC50: it is the concentration at which the activity in the assay is half-maximal.

Chain of Bile acid receptor (Homo sapiens) (Q96RI1 whole entry, looked up, the tested form may be a part): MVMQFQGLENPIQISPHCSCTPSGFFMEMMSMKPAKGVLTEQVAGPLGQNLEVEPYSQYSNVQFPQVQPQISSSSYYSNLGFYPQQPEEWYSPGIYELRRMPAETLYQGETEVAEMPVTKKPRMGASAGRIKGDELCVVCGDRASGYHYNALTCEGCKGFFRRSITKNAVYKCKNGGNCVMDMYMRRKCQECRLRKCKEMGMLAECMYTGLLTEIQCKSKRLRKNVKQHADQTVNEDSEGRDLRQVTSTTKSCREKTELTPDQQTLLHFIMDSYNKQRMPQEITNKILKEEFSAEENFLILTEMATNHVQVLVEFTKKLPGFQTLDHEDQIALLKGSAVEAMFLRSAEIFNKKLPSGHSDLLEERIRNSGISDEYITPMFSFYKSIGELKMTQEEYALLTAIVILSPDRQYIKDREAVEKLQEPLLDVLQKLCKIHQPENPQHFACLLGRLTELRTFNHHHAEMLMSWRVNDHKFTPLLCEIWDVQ

This assay addresses Bile acid receptor (Homo sapiens) (UniProt Q96RI1). The assay is described as follows: OT_FXR_FXRSRC1_0480: Odyssey Thera (OT) 8-hour HEK293T Protein-Complementation Assay for Farnesoid X receptor/SRC-1 Co-activator (AID 2283383). As for the experimental part:
OT_FXR_FXRSRC1_0480 is a cell-based assay that uses HEK293T, a human kidney cell line, with measurements taken at 8 hours after chemical dosing in a 384-well plate.OT_FXR_FXRSRC1_0480 is one of one assay component(s) measured or calculated from the OT_FXR_FXRSRC1_0480 assay. It is designed to make measurements of protein fragment complementation, a form of binding reporter, as detected with fluorescence intensity signals by Protein-fragment Complementation technology.Data from the assay component OT_FXR_FXRSRC1_0480 was analyzed into 1 assay endpoint. This assay endpoint, OT_FXR_FXRSRC1_0480, was analyzed in the positive analysis fitting direction relative to DMSO as the negative control and baseline of activity. Using a type of binding reporter, measures of receptor for gain-of-signal activity can be used to understand the binding at the pathway-level as they relate to the gene NR1H4. Furthermore, this assay endpoint can be referred to as a primary readout, because the performed assay has only produced 1 assay endpoint. To generalize the intended target to other relatable targets, this assay endpoint is annotated to the nuclear receptor intended target family, where the subfamily is non-steroidal.
Protein-fragment complementation assay, or PCA, is a method for the identification and quantification of protein-protein interactions. In the PCA, the proteins of interest ("bait" and "prey") are each covalently linked to fragments of a third protein (e.g. DHFR, which acts as a "reporter"). Interaction between the bait and the prey proteins brings the fragments of the reporter protein in close proximity to allow them to form a functional reporter protein whose activity can be measured.
In the case of `NC(=O)c1cccnc1`, the molecule was called inactive.

As to `CCc1cccc(O)c1`, the result was inactive.

Consider `CCC(=O)OC(C)(C)C1CC=C(C)CC1` (stereo unspecified), for which the concentration at half-maximal activity (AC50) was 83.9 µM (active).

As for `CCCc1ccc(O)cc1`, the call was inactive.

For `CCCCCCCCOS(=O)(=O)O`, the molecule was called inactive.

On to `O=C1OC2(c3ccc(O)cc3Oc3cc(O)ccc32)c2ccccc21`, for which the AC50 is 13.1 µM (active).

For `CC(=O)c1ccc2ccccc2c1`, the result was inactive.

Consider `CCCCCC(=O)O[C@]1(C(C)=O)CC[C@H]2[C@@H]3CCC4=CC(=O)CC[C@]4(C)[C@H]3CC[C@@]21C`, for which the AC50 is 5.16 µM (active).

For the molecule `CC1=CCC(C(C)(C)O)CC1` (stereo unspecified), the result was inactive.

For `CC(=O)C1C(=O)C=C(C)OC1=O` (stereo unspecified), the molecule was called inactive.

`CCCCCC1CCC(=O)O1` (stereo unspecified): the result was inactive.

Regarding `OC[C@H]1O[C@@H](O[C@H]2[C@H](O)[C@@H](O)[C@H](O)O[C@@H]2CO)[C@H](O)[C@@H](O)[C@H]1O`, the molecule was classed as inactive.

For `CC1COC(=O)O1` (stereo unspecified), the outcome was inactive.

Regarding `CCC(C)(CCCC(C)C)OC(C)=O` (stereo unspecified), the molecule was classed as inactive.

Turning to `O=S(=O)(O)c1cc(S(=O)(=O)O)c2c(N=Nc3ccccc3)c(O)ccc2c1`, the outcome was inactive.

In the case of `CCC(C)(C)C1CCC(OC)CC1` (stereo unspecified), the result was inactive.

Regarding `COc1ccc2[nH]cc(CCNC(C)=O)c2c1`, the outcome was inactive.

In the case of `COc1ccccc1O`, the result was inactive.

As for `CC(=O)C1=C(C)[C@@H]2C[C@@]3(C1)[C@H](C)CC[C@H]3C2(C)C`, the AC50 was 37.2 µM (active).

`CCCCCCCCCO`: the outcome was inactive.

Regarding `C1=COCCC1`, the outcome was inactive.
